# JMJD2A Tudor: qHTS Assay for Inhibitors of JMJD2A-Tudor Domain; AlphaScreen JMJD2A-Tudor / H3K4me3 peptide binding; Lysine-specific demethylase 4A (Homo sapiens), O75164; Potency, µM (highest dose often 114 µM), most hits filed as inhibitors; 4.4% of 390,000 active; AID 504339, 2011; further: nearly all actives have a fitted effect of over 50% in size
# G9a inh: qHTS Assay for Inhibitors of Histone Lysine Methyltransferase G9a; G9a H3K9 monomethylation, AlphaScreen, 2 h; Potency, µM (doses to about 102 µM), usual class: inhibitors; 8.8% of 350,000 active; AID 504332, 2011; further: nearly all actives have a fitted effect of over 75% in size
# Target sequence (Q96KQ7 913-1193 limits assumed): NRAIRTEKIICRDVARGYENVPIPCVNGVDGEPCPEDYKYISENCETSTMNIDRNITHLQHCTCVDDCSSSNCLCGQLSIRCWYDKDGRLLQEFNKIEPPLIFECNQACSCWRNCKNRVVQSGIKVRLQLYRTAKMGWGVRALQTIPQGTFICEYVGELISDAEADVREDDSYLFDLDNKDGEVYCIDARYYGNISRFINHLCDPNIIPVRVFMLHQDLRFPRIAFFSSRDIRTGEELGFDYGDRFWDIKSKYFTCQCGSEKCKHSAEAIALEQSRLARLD
#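 G9a (20 nM) preincubated 15 min RT with compounds, then 500 nM biotinylated H3K9 peptide and 20 uM SAM added; 2 h RT reaction. Monomethyl-H3K9 product detected by AlphaScreen with anti-H3K9me1 antibody, streptavidin donor and anti-rabbit IgG acceptor beads.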
# BAZ2B block: qHTS Assay for Inhibitors of BAZ2B. Potency, µM (top dose mostly 114 µM), most hits filed as inhibitors. Bromodomain adjacent to zinc finger domain protein 2B (Homo sapiens), Q9UIF8. AlphaScreen BAZ2B-H3K14Ac peptide displacement. 4.4% of 360,000 active; further: nearly all actives have a fitted effect of over 60% in size
#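 Multi-concentration screen (max 110 uM) measuring displacement of acetylated histone H3 peptide from BAZ2B by AlphaScreen, using 50 nM protein, 50 nM peptide and 10 ug/mL streptavidin donor plus Ni-chelate acceptor beads.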
# Six1-Eya2 blk: qHTS Assay for Inhibitors of the Six1/Eya2 Interaction. AlphaScreen GST-Six1/His-Eya2 binding, biochemical; active compounds read low. activity change, % (no concentration beside the values). 0.56% of 360,000 active. AID 651725, 2012; in the data active means activity change below about -65%; inconclusive means mostly about -30% to -63%
#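 AlphaScreen with GST-Six1 and His-Eya2 (5X mix: 250 nM and 500 nM), glutathione donor and nickel acceptor beads; buffer 50 mM Tris pH 8.0, 300 mM NaCl, 1 mM TCEP; 1 h at 37 C in the dark.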
# CtBP-E1A inh: qHTS Assay for Inhibitors of the CtBP/E1A Interaction; activity change, % (no concentration beside the values); 0.49% of 340,000 active; CtBP / adenovirus E1A interaction (AlphaScreen); AlphaScreen GST-E1A/His-CtBP binding, 1536-well; active compounds read low; AID 651724, 2012; in the data active means activity change below about -65%; inconclusive means mostly about -30% to -63%
#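 Homogeneous bead-based format: GST-tagged E1A captured on glutathione donor beads, His-tagged CtBP on nickel acceptor beads; compounds precede bead addition by 2 h at 37 °C.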
# HP1b chromo inh: HTS for Inhibitors of HP1-beta Chromodomain Interactions with Methylated Histone Tails | Chromobox protein homolog 1 (Homo sapiens), P83916 | AlphaScreen HP1-beta / biotin-H3K9me3 peptide binding | Potency, µM (doses to about 114 µM), hits mostly inhibitors | 0.56% of 390,000 active; further: nearly all actives have a fitted effect of over 70% in size
# Target sequence (P83916 whole entry, looked up): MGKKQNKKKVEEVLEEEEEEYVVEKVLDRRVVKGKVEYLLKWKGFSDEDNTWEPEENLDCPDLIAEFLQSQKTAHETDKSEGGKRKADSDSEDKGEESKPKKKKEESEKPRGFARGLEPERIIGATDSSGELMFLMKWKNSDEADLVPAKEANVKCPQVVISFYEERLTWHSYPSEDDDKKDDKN
#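 Compound inhibition of the preformed complex between 50 nM HP1-beta and 50 nM biotinylated H3K9me3 peptide was read by AlphaScreen. Buffer was PBS pH 7.4 with 0.01% Tween-20. Incubations ran 30 min at room temperature, with 10 ug/mL donor/acceptor beads.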
# Hits are given with their value; i = inactive; ? = inconclusive; nt = not tested or not shown; ! = a repeat was not active; [ ] = dose if it differs, or a comment. Most compounds without a hit are left out; they make up all but 10% or so of the library. Unless noted, the call rests on the fitted dose curve; in most records, active means well fitted inhibition curve with a large enough effect; inconclusive means small, poorly fitted or top-dose-only effect; inactive means no such curve, though single readings can be large or run the other way.
SMILES,JMJD2A Tudor,G9a inh,BAZ2B block,Six1-Eya2 blk,CtBP-E1A inh,HP1b chromo inh
CCOC(=O)CSC1=Nc2ccccc2C2=NC(CCC(=O)NCc3ccccc3)C(=O)N12 (stereo not given),i,i,i,nt,nt,i
COc1ccc(C2C3=C(CC(C)(C)CC3=O)OC(N)=C2[N+](=O)[O-])cc1 (stereo not given),i,?,i,i,nt,i
CCOC(=O)c1ccc(-n2c(CN3CCC(O)CC3)nc3ccc([N+](=O)[O-])cc3c2=O)cc1,i,13µM,?,i,i,i
CCc1cccc(C)c1NC(=O)CN1C(=O)C2(SCC(=O)N2c2cccc(F)c2)c2ccccc21 (stereo not given),i,i,i,nt,nt,i
CCN(CC)c1ccc(C(=O)O)cc1,i,i,i,i,nt,i
COCC(C)NC(=O)COc1ccc(Cl)cc1Cl (stereo not given),i,i,i,i,i,i
O=C1CC(c2ccco2)CC(O)=C1C=NCC1NCCc2ccccc21 (stereo not given),i,i,i,i,i,i
COc1ccc(NC(=O)COc2ccc(-c3nn(C)c(=O)c4ccccc34)cc2)cc1,45µM!,i,i,i,i,i
CCSc1nc2nccnc2c(=O)[nH]1,i,nt,nt,i,i,i
CCOc1cc(N2CCOCC2)c(OCC)cc1NC(=O)CN1CCc2ccccc2C1,1.4µM,i[2.33 µM],20µM,?,?,?
Cc1ccc2[nH]c3c(=O)n(N)c(C)nc3c2c1,i,i,i,i,i,i
COc1ccccc1N1CCN(C(=O)c2c(C)cc(=O)oc2C)CC1,i,i[12.7 µM],i,i,i,i
CN(C(=O)c1cc(-n2cnnc2)ccc1Cl)c1ccccc1,i,i,i,i,i,i
COc1ccc2[nH]c(C)c(CCN3C(=O)C4CC=CCC4C3=O)c2c1 (stereo not given),25µM,?,?,i,i,i
CC1CCN(S(=O)(=O)c2ccc(NC(=O)CN3CCN(C)CC3)cc2)CC1,3.2µM,11µM,?,i,i,?
COC(=O)c1ccc2cc(OC)c(OC)cc2c1,nt,nt,nt,i,i,nt
COc1ccc(/C=N/NC(=O)c2nn(-c3ccccc3)c(=O)c3c(N)scc23)cc1,5.6µM,0.35µM,40µM,?,i,?
CCCCC(C)(C)[C@H](O)/C=C/[C@H]1[C@H](O)CC(=O)[C@@H]1C/C=C\CCCC(=O)O,nt,i,nt,nt,nt,nt
CC(C)OC(=O)c1cc2c(ccn2C)n1CC(=O)N(Cc1ccccc1)c1ccccc1,18µM,25µM,25µM,i,i,?
O=C(c1ccccc1NS(=O)(=O)c1ccc(Cl)cc1)N1CCc2ccccc21,i,i,i,i,i,i
Cc1ccc2c(c1)Sc1c(ccc3ccccc13)N2,?,?,39.8µM,i,i,?
Cc1nn2c(=O)cc(COC(=O)c3ccc(NC(=O)COc4ccc(Cl)cc4)cc3)nc2s1,i,i,i,nt,nt,i
CCO/C=C1/C(=O)N(C)C(=O)c2cc(OC)ccc21,i,3.55µM,i,i,i,i
Cc1ccc(C(=O)N/N=C\c2ccc(-c3ccc([N+](=O)[O-])cc3)o2)cn1,i,nt,i,i,i,i
COc1ccc2sc(-c3ccccc3OC)c(C#Cc3cncn3C)c2c1,39.8µM,nt,nt,i,i,i
SMILES,JMJD2A Tudor,G9a inh,BAZ2B block,Six1-Eya2 blk,CtBP-E1A inh,HP1b chromo inh
CN(/N=C/c1ccc(-c2ccc([N+](=O)[O-])cc2)o1)c1ccccc1,25µM,i,i,i,i,?
O=C(N/N=C/c1ccc(OC(=O)c2ccccc2)cc1)c1cccnc1,i,20µM,?,i,i,?
Cc1cc(Cl)ccc1NC(=O)CSc1nnc(-c2ccncc2)n1Cc1ccco1,i,?,i,i,i,i
Cc1ccccc1OCc1nc2ccc(S(=O)(=O)N3CCOCC3)cc2[nH]1,?,3.55µM,?,i,i,i
COc1cccc(CN(Cc2ccco2)C(c2ccc(F)cc2)c2nnnn2C(C)(C)C)c1 (stereo not given),i,50.1µM,i,i,i,i
O=C1NC[C@H](CCCCN2CCN(Cc3ccccc3)C(=O)C2=O)N(Cc2ccccc2)C1=O,nt,nt,nt,i,i,nt
CCCn1c(/C=N/Nc2nc3ccccc3[nH]2)nc2ccccc21,i,i,?,i,i,i
O=[N+]([O-])c1ccc([C@H](O)[C@H](CO)N=Cc2ccccc2O)cc1,i,8.9µM,i,i,i,i
Nc1ncnc2c1ncn2[C@@H]1O[C@H](COP(=O)(O)OP(=O)(O)OP(=O)(O)OP(=O)(O)OC[C@@H]2O[C@H](n3cnc4c(N)ncnc43)[C@@H](O)[C@@H]2O)[C@H](O)[C@H]1O,nt,i,nt,nt,nt,nt
O=C(NC(=S)Nc1ccc2ncccc2c1)c1ccccc1,?,56.2µM,?,i,i,i
COc1ccc(OC)c(C(c2nnnn2CC2CCCO2)N2CCN(C3CCCC3)CC2)c1 (stereo not given),i,?,?,i,i,i
NC(=S)N/N=C/c1ccc(-c2ccc([N+](=O)[O-])cc2)o1,i,22µM,i,i,i,i
COc1ccc(NC(=O)CC2Nc3ccccc3NC2=O)c([N+](=O)[O-])c1 (stereo not given),i,50.1µM,i,i,i,i
CC1(C)CC(=O)C(C=NCCN2CCN(C(=O)CC3CCCC3)CC2)=C(O)C1,i,i,i,i,i,i
COC(=O)/C(=C/c1ccco1)NC(=O)c1ccc(Br)o1,i,44.7µM,i,i,i,i
Cc1ccc(S(=O)(=O)N2CCN(CC(=O)N/N=C/c3ccccc3OCC(=O)O)CC2)cc1,40µM,nt,i,i,i,i
O=C(O)c1ccc(Oc2ccc(S(=O)(=O)c3ccc(C(=O)O)c(C(=O)O)c3)cc2)cc1,?,50.1µM,?,i,i,i
CC(=O)Nc1ccc(NC(=O)Nc2cccc(Cl)c2)cc1,i,i,i,i,i,i
COc1cc(/C=C/C(=O)OCC(=O)Nc2ccc(C)c(S(=O)(=O)N3CCCCC3)c2)ccc1O,35.5µM,?,?,i,i,i
c1cncc(-c2nc(-c3ccc4c(c3)OCO4)cs2)c1,i,i,i,i,i,i
COc1ccc(NC(=O)COc2ccccc2C)cc1S(=O)(=O)N1CCCCC1,i,50µM,i,i,i,i
CC(C)(C)C(=O)NC(=S)Nc1ccccn1,i,i,i,i,i,i
Cc1ccc(C)c(-n2c3nc(=O)[nH]c(=O)c-3cc3cc([N+](=O)[O-])ccc32)c1,?,10µM,i,i,i,i
Cc1ccc(C)c(OCC(=O)Nc2c(C)n(C)n(-c3ccccc3)c2=O)c1,i,i[12.7 µM],i,i,nt,i
NC(=S)N=Nc1c(O)[nH]c2ccc(F)cc12,?,i,i,-79.7,i,i
